A selection: hits, their analogues and other compounds. The true share with any hit is near 1.6%.
SK-BR-3 tox 24h – SK-BR-3 proliferation inhibitors | AID 847 | actives 0.47% (n = 41,000) | SK-BR-3 viability, CellTiter-Glo ATP luminescence, 24 h; active compounds read low | viability, % at 10 µM;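 active = viability at or below the median of all test compounds minus 3 SD, in both replicates if run twice, cut at about 45% in these data; inconclusive = duplicate replicates that disagree with each other; inactive = viability above that cutoff in every replicate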;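 note: 100% = median untreated cell wells and 0% = median positive control drug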
PKA inh – blocks human protein kinase A activity; PKA Kemptide phosphorylation, Kinase-Glo ATP luminescence; inhibition, % at 6 µM; P17612; actives 0.1% (n = 65,000);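 active = inhibition above the screen-wide mean inhibition plus 3 SD, cut at about 21% in these data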
Hsp90 block – displaces geldanamycin probe from tumor Hsp90; NCI-N417 lysate Hsp90, Cy3B-geldanamycin FP displacement; inhibition, % at 30 µM; actives 0.35% (n = 64,000); P07900;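 active = inhibition above 50%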;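 note: 0% = tracer plus lysate wells and 100% = tracer alone without lysate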
WNV NS2B-NS3 inh – blocks West Nile virus NS2B-NS3 protease activity; WNV NS2B-NS3 protease, fluorogenic substrate Ex360/Em465; active compounds read low; z-score (no concentration beside the values); actives 0.18% (n = 65,000); in the data active = z-score below about -3
Target sequence (P06935 1371-1501 limits assumed): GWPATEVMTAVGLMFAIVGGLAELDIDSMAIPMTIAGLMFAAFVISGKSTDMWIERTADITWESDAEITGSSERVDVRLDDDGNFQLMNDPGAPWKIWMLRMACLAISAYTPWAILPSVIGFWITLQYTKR
Target sequence (P06935 1502-1679 limits assumed): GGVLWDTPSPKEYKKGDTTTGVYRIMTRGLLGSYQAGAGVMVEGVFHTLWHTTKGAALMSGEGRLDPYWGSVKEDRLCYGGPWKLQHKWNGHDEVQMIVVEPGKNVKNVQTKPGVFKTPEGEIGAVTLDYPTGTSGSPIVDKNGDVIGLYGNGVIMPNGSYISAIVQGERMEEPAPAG
ROCK2 blocker – ROCK2 (human) kinase inhibition; O75116; purified ROCK2, Kinase-Glo ATP depletion luminescence; inhibition, % at 6 µM; actives 0.35% (n = 60,000);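 active = inhibition above the screen-wide mean inhibition plus 3 SD, cut at about 18% in these data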;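 note: plate controls were DMSO wells for no effect and Y-27632 control wells after no-enzyme background subtraction for full effect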
Her2 expr inh – inhibitors of human Her2 kinase expression; actives 0.69% (n = 65,000); P04626; AID 645; HER2 level % of control, % at 10 µM; SKBR-3 HER2 protein level, AlphaScreen, 18-24 h; active compounds read low;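 active = HER2 level under 5% of the carrier-only control; inconclusive = no clear call, values can overlap the other calls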;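 note: 100% = DMSO carrier and 0% = 500 nM PU-H71 HSP90 inhibitor; lower value means stronger loss of Her2 protein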
The depositor's hits bear a star; ? = inconclusive; nt = no result shown.

SMILES | SK-BR-3 tox 24h | PKA inh | Hsp90 block | WNV NS2B-NS3 inh | ROCK2 blocker | Her2 expr inh
COc1cc(NCCCN)c2ncccc2c1 | nt | nt | -6.7 | nt | nt | nt
CCNC(=O)c1nc[nH]c1C(=O)NCC | 94.6 | 8.1 | -3.0 | -0.5 | 6.3 | -21.8*
O=C(Oc1cccc2c(=O)[nH]ccc12)c1ccccc1 | 96.7 | 1.7 | -4.3 | -0.76 | 18.2* | 81.0
C=CCSC1=N/C(=C\C=C\c2ccco2)C(=O)S1 | nt | 12.7 | -9.1 | 0.1 | 3.5 | 2.1*
Cc1ccccc1Nc1cc2ccccc2c(=O)[nH]1 | 78.3 | 2.2 | 78.6* | 0.48 | 4.5 | 15.2
N=c1n(CCO)c2ccccc2n1CCOc1ccc(Cl)cc1Cl | nt | 5.9 | -0.1 | -1.28 | 3.3 | 2.4*
Cc1onc(-c2ccccc2)c1C(=O)N1CCN(CCc2ccccc2)CC1 | 88.5 | 9.1 | -2.2 | 0.19 | 6.2 | 93.6
CCN(CC)c1ccc(-c2nc3cnccc3n2C)cc1 | 73.5 | -9.2 | -3.0 | 0.01 | -7.7 | 97.9
O=C(Cc1c[nH]c2ccccc12)NCc1ccc2c(c1)OCO2 | 91.3 | 14.5 | -4.7 | -0.28 | 4.8 | 73.0
Nc1nc2n(n1)C(c1cccs1)CC(c1ccc(Br)cc1)N2 (stereo unspecified) | 134.3 | 4.9 | 2.0 | 0.87 | 4.1 | -20.1*
O=C(Nc1cccc2cccnc12)c1sc2cc(Cl)ccc2c1Cl | nt | nt | -1.6 | nt | nt | nt
COC(=O)c1ccc(CSc2nnc(SCc3ccc(C(=O)OC)o3)s2)o1 | nt | 0.0 | -6.6 | -3.49* | -0.7 | 85.9
Cc1onc(-c2ccccc2)c1C(=O)Nc1sc2c(c1C#N)CCC2 | 43.9* | 9.5 | nt | 1.29 | 3.2 | 68.2
O=C1CC(Sc2nnc(-c3ccccc3O)o2)C(=O)N1c1ccccc1 (stereo unspecified) | nt | -1.9 | 1.8 | -0.38 | 2.0 | -12.7*
COC1(OC)N=C(N)C2(C#N)C(c3ccc(C)cc3)C12C#N (stereo unspecified) | 80.9 | 14.4 | -1.4 | 0.46 | 10.8 | 69.8
CCN1CSC(=S)N(Cc2ccc(OC)cc2)C1 | nt | -8.1 | -3.0 | 0.43 | nt | -11.5*
COc1ccc2[nH]c(=O)c(CN(Cc3ccccc3OC)Cc3nnnn3CC3CCCO3)cc2c1 (stereo unspecified) | nt | 1.1 | -0.1 | 1.02 | 3.5 | 101.6
CCOC(=O)N1CCN(CCC(=O)Nc2ccc(OC(F)(F)F)cc2)CC1 | 37.4* | -1.3 | 0.7 | 1.33 | -2.8 | 110.1
COc1ccc2oc(=O)c(-c3nnc(NCc4ccco4)s3)cc2c1 | nt | 6.9 | 1.1 | -0.54 | 5.6 | -10.6*
CCCCCC[C@@H]([C@@H](C)O)n1cnc2c(N)ncnc21 | nt | nt | 0.1 | nt | nt | nt
CC(=O)O[C@]1(C(C)=O)CC[C@H]2[C@@H]3C=C(Cl)C4=CC(=O)[C@@H]5C[C@@H]5[C@]4(C)[C@H]3CC[C@@]21C | nt | nt | 2.1 | nt | nt | nt
Cc1cc2nc(NC3=NCN(CCN4CCOCC4)CN3)nc(C)c2cc1C | 90.1 | 4.9 | 0.6 | 0.28 | -1.5 | 104.6
N#C/C(=C\c1ccc(O)c(O)c1)C(=O)c1ccc(O)c(O)c1 | nt | nt | 87.1* | nt | nt | nt
NC(=S)NCCCC(N)C(=O)O (stereo unspecified) | nt | nt | -1.3 | nt | nt | nt
CCOC(=O)CNC(=O)CSc1ncnc2c1cnn2Cc1ccccc1 | 130.8 | 5.9 | 0.9 | 0.45 | 5.5 | -18.1*
SMILES | SK-BR-3 tox 24h | PKA inh | Hsp90 block | WNV NS2B-NS3 inh | ROCK2 blocker | Her2 expr inh
CC(OC(=O)c1cccs1)C(=O)NCc1cccs1 (stereo unspecified) | 89.3 | 8.6 | 92.3* | -0.98 | 4.0 | 58.0
O=C1C2C3C=CC(C3)C2C(=O)N1CNc1ccc(O)cc1 (stereo unspecified) | 97.4 | 6.7 | 60.9* | -0.44 | 10.4 | 90.2
CCOC(=O)N1CCN(CC(=O)Nc2ccc(OC)cc2)CC1 | nt | 6.8 | -0.8 | 0.00733 | nt | 87.4
CCCn1c(NC(=O)c2ccco2)nc2ccccc21 | nt | 8.7 | -2.1 | 0.07 | 9.0 | 0.7*
CCOc1cc(-c2noc(-c3ccncc3)n2)cc(Br)c1OC | 29.4* | 10.3 | 1.9 | -0.35 | 9.0 | 96.4
C=Cc1c(C)c2cc3[nH]c(cc4nc(cc5nc(cc1[nH]2)C(C)=C5CCC(=O)O)C(CCC(=O)O)=C4C)c(C)c3C=C | nt | nt | 139.3* | nt | nt | nt
COc1ccc(N2C(=O)CC(Sc3nnc(-c4ccccc4)o3)C2=O)cc1 (stereo unspecified) | nt | 9.6 | -2.4 | -0.08 | 8.5 | -18.1*
Cc1sc2nc3c4ccccc4c(NCc4ccco4)nn3c(=O)c2c1C | nt | 2.4 | -3.9 | -3.26* | 0.1 | 59.9
COc1ccc(C2CC(c3ccc(Br)cc3)Nc3nc(N)nn32)cc1 (stereo unspecified) | 103.1 | 6.7 | -3.0 | 0.83 | 8.8 | 92.9
Cc1onc(-c2ccccc2)c1C(=O)Nc1sc2c(c1C(N)=O)CCC2 | nt | 1.8 | -12.9 | -0.33 | nt | 46.5
CCc1ccccc1NC(=O)Cn1nnc(-c2cccs2)n1 | 72.5 | 16.1 | -0.3 | 0.42 | 6.3 | 102.1
COc1ccc(OCCn2c(NC(=O)c3ccco3)nc3ccccc32)cc1 | 89.2 | -2.9 | -3.4 | 2.08 | -5.4 | 59.4
COC(=O)c1ccc2c(c1)SC1=C(CCCC1=O)N2 | 91.9 | 0.2 | 84.6* | -0.6 | 0.7 | 84.3
CCOc1ccc(C(c2nnnn2Cc2ccccc2)N2CCN(C(=O)c3ccco3)CC2)cc1 (stereo unspecified) | 40.9* | 6.1 | -4.5 | -0.34 | 2.7 | 118.0
O=S(=O)(CC(CN1CCCC1)N1CCCC1)c1ccc2ccccc2c1 (stereo unspecified) | 95.8 | 10.9 | -10.7 | -0.42 | 4.9 | -12.8*
O=c1cc(O)cc(/C=C/c2ccc(O)c(O)c2)o1 | nt | nt | 83.1* | nt | nt | nt
Nc1ccc2ncccc2c1N | 88.1 | 3.4 | 100.7* | 0.92 | 12.6 | -18.6*
CCOC(=O)C1CCN(S(=O)(=O)c2ccc(C(=O)OC)cc2)CC1 | 93.3 | -1.5 | 2.4 | -5.54* | -1.3 | 83.7
Cc1ccccc1NC(=O)CN(C)S(=O)(=O)c1cccc2cccnc12 | nt | 0.6 | -3.9 | -0.43 | 1.8 | 77.3
O=C(NCCCN1CCOCC1)c1cc2ccccc2oc1=O | 82.4 | 10.3 | 1.2 | -0.74 | 6.4 | 87.3
Cc1ccc(S(=O)(=O)CCC(=O)OCC(=O)Nc2cc(C)on2)cc1 | nt | 3.8 | -4.6 | 0.43 | 2.7 | 89.5
Nc1ccc2ncccc2c1 | 99.7 | 5.5 | 70.4* | -0.61 | 3.4 | 128.3
CN(Cc1cc2ccccc2[nH]c1=O)C(=O)C1CCCCC1 | 78.6 | -1.8 | -3.2 | -0.69 | 0.7 | 81.8

Source: PubChem (several laboratories)
